Screens: PubChem BioAssay, National Center for Advancing Translational Sciences (NCATS)
Only some compounds are listed: those with a hit (about 2.3% of all), similar ones and a draw of the others.
POLH inh: blocks human DNA polymerase eta activity; Q9Y253; recombinant Pol eta, fluorescent DNA replication assay; Potency, µM (highest dose often 114 µM), inactives show at the highest dose activity change, negative = inhibition, most hits filed as inhibitors; actives 1.2% (n = 390,000); AID 588591; also: % is scaled to controls: 0 for no effect and ±100 for the full control effect
Target sequence (Q9Y253 whole entry, looked up): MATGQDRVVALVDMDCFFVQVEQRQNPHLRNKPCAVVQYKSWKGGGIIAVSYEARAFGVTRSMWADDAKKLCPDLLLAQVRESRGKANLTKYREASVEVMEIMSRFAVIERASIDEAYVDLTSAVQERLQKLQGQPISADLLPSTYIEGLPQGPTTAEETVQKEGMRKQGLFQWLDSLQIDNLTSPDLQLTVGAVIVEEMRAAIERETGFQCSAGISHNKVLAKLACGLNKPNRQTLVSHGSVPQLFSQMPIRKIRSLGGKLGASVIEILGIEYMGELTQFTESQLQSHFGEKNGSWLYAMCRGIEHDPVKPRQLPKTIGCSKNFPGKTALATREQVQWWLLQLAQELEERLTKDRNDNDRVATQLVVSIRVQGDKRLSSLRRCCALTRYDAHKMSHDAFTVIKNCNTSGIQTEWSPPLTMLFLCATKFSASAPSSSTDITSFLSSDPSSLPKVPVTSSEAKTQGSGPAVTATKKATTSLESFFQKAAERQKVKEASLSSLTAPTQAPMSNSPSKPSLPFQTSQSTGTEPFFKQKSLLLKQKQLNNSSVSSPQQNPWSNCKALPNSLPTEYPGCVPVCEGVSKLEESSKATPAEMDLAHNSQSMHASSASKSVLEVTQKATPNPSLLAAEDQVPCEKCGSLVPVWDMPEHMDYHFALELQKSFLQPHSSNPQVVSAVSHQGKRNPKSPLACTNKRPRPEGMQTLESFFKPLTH
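Fluorescent replication assay: 50 nM final substrate added after a 15 min room-temperature compound preincubation with 10 nM enzyme. Signal taken at 0 min and again at 10 min.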
Pol iota inh: blocks human DNA polymerase iota activity | Pol iota fluorescent replication assay, 10 min | Potency, µM (top dose mostly 115 µM), without a hit: at the top dose activity, negative = inhibition, hits mostly inhibitors | actives 1% (n = 390,000) | AID 588590
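Pol iota at 10 nM preincubated 15 min with compounds at room temperature; reaction started with fluorescent substrate, 50 nM final. Fluorescence read kinetically at 0 and 10 min; buffer-only wells as negative control.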
POLK inh: inhibitors of human DNA polymerase kappa; Q9UBT6; purified Pol kappa, fluorescent DNA synthesis assay, 10 min; Potency, µM (doses to about 107 µM), for the others: at the top dose activity, negative = inhibition, actives largely listed as inhibitors; actives 0.53% (n = 400,000); AID 588579; also: % is scaled to controls: 0 for no effect and ±100 for the full control effect
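Readout: fluorescence, taken kinetically at 0 and 10 min. Conditions: 10 nM Pol kappa, 15 min RT compound preincubation, 50 nM substrate final. Controls: enzyme-free buffer wells.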
WRN inhibitor: inhibitors of human WRN helicase; Q14191; WRN helicase unwinding, fluorescent forked duplex, kinetic; Potency, µM (highest dose often 114 µM), without a hit: at the top dose activity change, negative = inhibition, most hits filed as inhibitors; actives 0.46% (n = 360,000); AID 651768; also: % is scaled to controls: 0 for no effect and ±100 for the full control effect; nearly all actives have a fitted effect of over 55% in size
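Enzyme (20 nM final) and test compound sit together 15 min at room temperature before substrate addition. Substrate is a single-forked duplex oligonucleotide (100 nM) labelled with fluorophore and quencher, with 2 mM ATP; helicase unwinding raises red fluorescence, read kinetically.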
Pol beta inh: inhibitors of human DNA polymerase beta | Pol beta primer extension/strand displacement, fluorescence kinetic | Potency, µM (highest dose often 114 µM), without a hit: at the highest dose activity change, negative = inhibition, actives largely listed as inhibitors | P06746 | actives 1.3% (n = 340,000); also: % is scaled to controls: 0 for no effect and ±100 for the full control effect
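Kinetic readout of DNA synthesis with strand displacement by Pol beta. Compound and 10 nM enzyme sit 15 min at room temperature; 50 nM substrate starts the reaction, read immediately and at 10 min.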
Starred values were filed as active, the others as inactive; [ ] = remark or other dose. Calls follow the shape of the dose curve; as a rule, active = well fitted curve in the direction sought with a large enough effect; inconclusive = small, poorly fitted or top-dose-only effect, or another doubt; inactive = no such curve, though single readings can be large; an effect the other way counts as inactive or inconclusive. Potency is read from the fitted curve at half-maximal effect.

Results for CCOC(=O)/C=C1\SCC(=O)N1CC(=O)c1ccc[nH]1 ?
POLH inh: inconclusive; Pol iota inh: inconclusive; POLK inh: inconclusive; WRN inhibitor: -7%[11.6 µM]; Pol beta inh: 20µM*

What do the screens show for `O=C(Nc1ccccc1-c1cn2c(CN3CCNCC3)csc2n1)c1cnc2ccccc2n1`?
Pol iota inh: -29%; POLK inh: -23%

How did CCOC(=O)c1oc2cc(O)cc(O)c2c(=O)c1OCc1ccccc1 do in these assays?
POLH inh: -16%; Pol iota inh: 32%; POLK inh: -1%; WRN inhibitor: 3%

How did Cc1ccc(C)c(NC(=O)Cn2nnc(C(=O)NCc3ccccc3Cl)c2N)c1 do in these assays?
POLH inh: -16%; Pol iota inh: inconclusive; POLK inh: -11%[60.1 µM]; Pol beta inh: 35µM*

How did O=C1CCc2cc(S(=O)(=O)NCc3ccccc3)cc3c2N1CC3 do in these assays?
POLH inh: -5%; Pol iota inh: 6%; POLK inh: -3%; WRN inhibitor: -4%; Pol beta inh: 12%

Results for COc1cc2c(cc1OC)-c1cc3ccc4c(c3c[n+]1CC2)OCO4 ?
POLH inh: inconclusive; Pol iota inh: 14µM*; POLK inh: -21%; WRN inhibitor: 7%[11.6 µM]; Pol beta inh: 40µM*

What do the screens show for `C[C@]12O[C@H](C[C@]1(O)CO)n1c3ccccc3c3c4c(c5c6ccccc6n2c5c31)CNC4=O`?
POLK inh: -10%[19.4 µM]

How did CCCN1CCC(=O)N(CCN=[N+]=[N-])CC1 do in these assays?
POLH inh: 5%; Pol iota inh: -29%; POLK inh: -2%; WRN inhibitor: 0%; Pol beta inh: 32µM*

How did COc1cc(/C=N/NC(=O)c2cc(-c3ccc4c(c3)OCO4)n[nH]2)ccc1O do in these assays?
POLH inh: inconclusive; Pol iota inh: inconclusive; POLK inh: 79µM*; WRN inhibitor: -8%[11.6 µM]; Pol beta inh: 8.9µM*

How did Cc1[nH]n(-c2ccccc2)c(=O)c1C(C[N+](=O)[O-])c1ccc(Br)cc1 (centres undefined) do in these assays?
POLH inh: -9%; Pol iota inh: -42%; POLK inh: -17%; WRN inhibitor: inconclusive; Pol beta inh: 23%

What do the screens show for `O=C(CCC(=O)c1cccs1)OCC(=O)N1CCN(C(=O)c2ccco2)CC1`?
POLH inh: inconclusive; Pol iota inh: inconclusive; POLK inh: inconclusive; WRN inhibitor: 32µM*; Pol beta inh: 3%

How did CCn1c(C)nc2cc(C(=O)N/N=C/c3ccc(N4CCOCC4)cc3)ccc21 do in these assays?
POLH inh: -18%; Pol iota inh: inconclusive; POLK inh: -17%; WRN inhibitor: -5%; Pol beta inh: 22µM*

Results for CN1CCN(S(=O)(=O)c2cccc(C(=O)Nc3cc(C(N)=O)cc(C(N)=O)c3)c2)CC1 ?
POLH inh: 0%; Pol iota inh: inconclusive; POLK inh: -10%; WRN inhibitor: -22%; Pol beta inh: inconclusive

What do the screens show for `c1ccc(SSc2ccccn2)nc1`?
POLH inh: -4%; Pol iota inh: inconclusive; POLK inh: -11%; WRN inhibitor: 22µM*

Results for Nc1ccc(-c2nc3ccc(C(=O)O)cc3s2)cc1 ?
POLH inh: inconclusive; Pol iota inh: -7%; POLK inh: -21%; WRN inhibitor: -20%; Pol beta inh: inconclusive

Results for O=C(O)C1CCN(C(=O)CCc2ccccc2)CC1 ?
POLH inh: -17%; Pol iota inh: 189%; POLK inh: -2%; WRN inhibitor: -18%; Pol beta inh: 50µM*

Results for CCCCCCCCCCN1CCOCCOCCN(CCCCCCCCCC)CCOCCOCC1 ?
POLK inh: 10%[60.1 µM]

What do the screens show for `Cc1nc([N+](=O)[O-])cn1CC(O)c1ccc2c(c1)OCCO2` (centres undefined)?
Pol iota inh: inconclusive; POLK inh: -2%

Results for Cc1cnc(C(=O)OCC(=O)Nc2ncc(Cl)cc2Cl)cn1 ?
POLH inh: 50µM*; Pol iota inh: inconclusive; POLK inh: -18%; WRN inhibitor: -1%[11.6 µM]

Results for COc1cc(/C=N/NC(=O)c2nc(-c3ccccc3)n(-c3ccccc3)n2)ccc1O ?
POLH inh: inconclusive; Pol iota inh: 79%; POLK inh: -6%; WRN inhibitor: -18%; Pol beta inh: 31%

Results for CCS(=O)(=O)Nc1cc2c3c(c1)CCN3C(=O)CC2 ?
POLH inh: -15%; Pol iota inh: 25µM*; POLK inh: 79µM*; WRN inhibitor: 3%[11.6 µM]; Pol beta inh: 7%

How did O=[N+]([O-])c1ccccc1-c1ccc(/C=N/n2cnnc2)o1 do in these assays?
POLH inh: 5%; Pol iota inh: -5%[58.9 µM]; POLK inh: -4%; WRN inhibitor: 9%; Pol beta inh: 8%

How did Cc1ccc(-c2cc(C(=O)N3CCN(c4ccc(F)cc4)CC3)c3ccccc3n2)o1 do in these assays?
POLH inh: inconclusive; Pol iota inh: 35µM*; POLK inh: -21%; WRN inhibitor: -19%; Pol beta inh: 28µM*

What do the screens show for `CC(C)(C)OC(=O)N1CCC(c2c(C(=O)NCCCN3CCc4ccccc4C3)cnn2-c2ccccc2)CC1`?
POLH inh: -2%; Pol iota inh: -7%; POLK inh: -26%; Pol beta inh: -1%

How did Cc1nn(C(C)(C)C)c(OC(=O)C(C)(C)C)c1Sc1ccccc1 do in these assays?
POLH inh: -12%; Pol iota inh: -15%; POLK inh: -7%; Pol beta inh: 32%

How did CCN1CCN(c2cc(C)c3cc(NC(=O)c4ccc(OC)c(OC)c4)ccc3n2)CC1 do in these assays?
POLH inh: inconclusive; Pol iota inh: inconclusive; POLK inh: inconclusive; WRN inhibitor: -30%; Pol beta inh: 8.9µM*

How did Cc1sc2ncnc(SCC(=O)NC(=O)NCc3ccco3)c2c1C do in these assays?
POLH inh: 89µM*; Pol iota inh: inconclusive; POLK inh: inconclusive; WRN inhibitor: -27%; Pol beta inh: 11µM*

Results for CC(C)c1ccc2oc(-c3cccc(NC(=O)c4ccc5c(c4)OCCO5)c3)nc2c1 ?
POLH inh: -17%; Pol iota inh: inconclusive; POLK inh: inconclusive; Pol beta inh: -2%

What do the screens show for `CCCC1(C)C(C#N)(C#N)C1(C#N)C#N`?
POLK inh: 7%[60.1 µM]

What do the screens show for `Cc1ccccc1Nc1nc(N)nc(COC(=O)c2ccc([N+](=O)[O-])o2)n1`?
POLH inh: 89µM*; Pol iota inh: inconclusive; POLK inh: -23%; WRN inhibitor: 4%[11.6 µM]

How did CC(=O)Nc1nonc1-c1nc2ccccc2n1N(C(C)=O)C(C)=O do in these assays?
POLH inh: inconclusive; Pol iota inh: inconclusive; POLK inh: -17%; WRN inhibitor: -25%[57.1 µM]; Pol beta inh: 35µM*
